Molecules are shown by their SMILES. Among all 350,000 compounds or so, about 7,000 (2%) were called active. No stated cut-off is given here; in the data, active means activation above about 40%; inconclusive means no clear call, values can overlap the other calls; inactive means below that. The sample as a whole holds a higher share of actives than the screen did.

The nature of the test: Bmi1 luciferase reporter increase in mESCs, primary screen, esBAF inhibitor project, mouse ES cells, Bmi1 luciferase knock-in, single point (AID 602393).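 Further: 0% = median of the plate's neutral control wells and 100% = double that signal; a rise in the Bmi1 reporter signal indicates esBAF inhibition.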 The note with it: 24 h, at 12.5 µM, stronger effect = higher value, 100% = twice the neutral-well signal. In general terms: A reporter such as luciferase makes a cellular process visible.
Consider `Cc1ccc(C(=O)N2CCCc3ccccc32)c(Cl)c1`, for which the reporter increase is -0.356% (inactive).
As to `CC(C)CNS(=O)(=O)c1ccc(C(=O)Nc2ccc3c(c2)OCO3)cc1`, the reporter increase is -0.727% (inactive).
Then `C[C@@H]1CN([C@@H](C)CO)C(=O)c2cc(C#CCN(C)C)cnc2O[C@@H]1CN(C)Cc1ccccn1`, with -9.33% (inactive); and `O=C(c1ccccc1)N1CC[C@H]2[C@H](CO)Nc3ccc(-c4ccc(F)cc4)cc3[C@H]21`, with -5.91% (inactive); and `Cn1cnc(S(=O)(=O)N2C[C@H](O)COC[C@@H]3O[C@H](CC(=O)NC4Cc5ccccc5C4)CC[C@H]32)c1`, with 1.23% (inactive).
Consider `CCCNC(=O)Nc1ccc2c(c1)C(=O)N(C)C[C@@H](OC)[C@H](C)CN(C(=O)C1CCCCC1)[C@H](C)CO2`, for which the reporter increase is 5.09% (inactive).
Then `COCc1cccc(-c2csc(C(O)c3ccc(F)cc3)n2)c1` (centres undefined), with 49.8% (active).
As to `C[C@H]1CN([C@@H](C)CO)C(=O)Cc2cc(NC(=O)Nc3ccc(F)cc3)ccc2O[C@H]1CN(C)S(=O)(=O)c1ccc(F)cc1`, the reporter increase was 1.01% (inactive).
Then `Cc1ccc(NC(=O)C(=O)NCc2ccco2)c(C)c1`, with 47.2% (active).
Then `CCCCc1nc2cc(C(=O)NCCc3cnn(C)c3)ccc2o1`, with 31.5% (inactive); and `COCCNC(=O)C[C@H]1CC[C@H]2[C@H](COc3ccc(NC(=O)C4CCOCC4)cc3C(=O)N2C)O1`, with 2.05% (inactive).
Then `NNC(=O)C1CCCn2c1nc1sc3c(c1c2=O)CCCC3` (centres undefined), with 2.26% (inactive); and `CCN1CCN(C(=O)CSc2ccc(C)cc2)CC1`, with 31% (inactive); and `O=C(Cc1c(F)cccc1Cl)N1CCN(C(=O)c2ccco2)CC1`, with 3.68% (inactive).
On to `CCNC(=O)[C@H]1[C@H](CO)[C@H]2Cn3c(ccc(/C=C/c4ccccc4)c3=O)[C@@H]1N2C(=O)C1CCC1`, for which the reporter increase is 0.423% (inactive).
The value for `CCOC(=O)c1c(C)nc(-c2ccccc2)nc1NC(=O)C(C)C` was 42.3% (active).
The value for `CC(C)c1cccc(-c2csc(C(O)c3ccccc3)n2)c1` (centres undefined) was 38.6% (inactive); that for `CCC(=O)N1C[C@H]2[C@@H](c3ccccc31)[C@H](CO)N2Cc1ccccc1F` was -1.5% (inactive); that for `C/C=C/c1ccc2c(c1)O[C@@H](CN(C)S(C)(=O)=O)[C@@H](C)CN([C@H](C)CO)S2(=O)=O` was -0.163% (inactive).
Then `COc1ccc(Nc2ccc3ccccc3c2)cc1`, with 119% (active); and `COc1ccc(NC(=O)Nc2ccc3c(c2)[C@H]2C[C@H](CC(=O)NC4CCCC4)O[C@H](CO)[C@H]2O3)cc1`, with 2.4% (inactive); and `COc1ccc(/C=N/Nc2nc(-c3ccc(C)cc3)c(C#N)c(=O)[nH]2)cc1`, with -5.86% (inactive).
As to `CO[C@@H]1CN(C)C(=O)c2cc(NC(=O)c3ccccc3F)ccc2OC[C@H](C)NC[C@@H]1C`, the reporter increase was -0.986% (inactive).
Then `O=C(C[C@H]1CC[C@@H](NC(=O)Cc2cccnc2)[C@H](CO)O1)Nc1ccc(-c2ccccc2)cc1`, with -2.77% (inactive); and `COc1ccc(NS(=O)(=O)c2ccc3oc(SCC(N)=O)nc3c2)cc1`, with 4.52% (inactive); and `O=C(COc1cccnc1[N+](=O)[O-])Nc1ccc(Cl)cc1F`, with 43.4% (active).
Consider `COc1ccc(C2CC(c3ccccc3)=NN2C(=O)CSc2nccc(=O)[nH]2)cc1` (centres undefined), for which the reporter increase is 11.5% (inactive).
The value for `CCOC(=O)C1(Cc2ccccc2C)CCCN(S(C)(=O)=O)C1` (centres undefined) was -5.66% (inactive); that for `COc1ccc(C(=O)CCC(=O)Nc2cccnc2)c(OC)c1` was -1.7% (inactive).
The value for `Cc1ccc(-c2csc(NC(=O)C3=COCCO3)n2)cc1C` was 43.9% (active); that for `O=c1c2c(nc3n1CCCCC3)sc1c(O)cccc12` was -22.9% (inactive); that for `COc1cccc(-c2cnc3c(c2)C(=O)N([C@H](C)CO)C[C@@H](C)[C@H](CN(C)Cc2ccc(F)cc2)O3)c1` was 1.81% (inactive).
The value for `COc1ccc(S(=O)(=O)Nc2cccc3c2O[C@@H](CN(C)S(=O)(=O)c2ccccc2)[C@@H](C)CN([C@@H](C)CO)C3=O)cc1` was 1.5% (inactive); that for `CO[C@@H]1CN(C)C(=O)c2cc(NC(=O)Nc3ccc4c(c3)OCO4)ccc2OC[C@@H](C)NC[C@@H]1C` was 73.2% (active).
On to `CCCNC(=O)[C@@H]1[C@@H](CO)[C@@H]2Cn3c(cccc3=O)[C@H]1N2C(=O)C1CCC1`, for which the reporter increase is 3.3% (inactive).
Then `COc1cccc(NC(=O)Nc2ccc3c(c2)C(=O)N(C)C[C@H](OC)[C@@H](C)CN[C@@H](C)CO3)c1`, with 2.37% (inactive); and `CCS(=O)(=O)n1nc(-c2ccc(OC)cc2)nc1SC`, with 55.7% (active).
The value for `COc1ccccc1-c1c(C)nn2c(C)c(C(C)=O)cnc12` was -4.24% (inactive); that for `C[C@H](CO)N1C[C@H](C)[C@H](CN(C)C(=O)Nc2ccc(C(F)(F)F)cc2)Oc2ccc(NC(=O)C3CC3)cc2C1=O` was -3.98% (inactive).
Then `COC(=O)/C(=C1\Oc2ccc(C(C)(C)C)cc2S1)C(F)(F)F`, with 53.4% (active); and `C[C@@H]1CN([C@H](C)CO)C(=O)c2cc(NC(=O)Cn3cnnn3)ccc2O[C@@H]1CN(C)CC1CC1`, with -4.62% (inactive).
`CC(C)NC(=O)N[C@@H]1CC[C@H](CC(=O)NCCN2CCCC2)O[C@@H]1CO`: the reporter increase was -2.08% (inactive).
As to `C[C@H]1CN([C@@H](C)CO)S(=O)(=O)c2ccc(-c3cncnc3)cc2O[C@H]1CN(C)Cc1ccncc1`, the reporter increase is 0.176% (inactive).
On to `O=c1cc(CN2CCCCCCC2)c2c(ccc3ccccc32)o1`, for which the reporter increase is 2.61% (inactive).
The value for `C[C@@H]1CN([C@@H](C)CO)C(=O)c2cc(NC(=O)Nc3cccc4ccccc34)ccc2O[C@@H](C)CCCCO[C@@H]1CN(C)S(=O)(=O)c1ccc(Cl)cc1` was 2.17% (inactive); that for `O=C(NCCCN1CCCCCC1)c1ccc(N2CCCC2=O)cc1` was -4.86% (inactive).
`CC(=O)Nc1cccc(NC(=O)c2ccc3c(c2)CCN3S(C)(=O)=O)c1`: the reporter increase is 2.43% (inactive).
For the molecule `Cc1ccc(C(=O)COC(=O)c2cccc(N3C(=O)c4c(C)nc5ccccc5c4C3=O)c2)cc1C`, the reporter increase was 21.8% (active).
As for `COc1cccc(NC(=O)C[C@@H]2CC[C@@H]3[C@H](COc4ccc(NC(=O)C5CCOCC5)cc4C(=O)N3C)O2)c1`, the reporter increase was 1.18% (inactive).
As to `CN(C)C(=O)c1cccc(-c2ccc3c(c2)[C@H]2[C@H](CCN2C(=O)c2cccnc2)[C@H](CO)N3)c1`, the reporter increase is -0.408% (inactive).
Then `COCC1CCN(C(=O)c2ccc3oc(Cc4ccccc4)nc3c2)C1` (centres undefined), with 22.8% (inactive); and `O=[N+]([O-])c1ccc2c(c1)Nc1nc3ccccc3nc1N2`, with 47.3% (active); and `Cn1cnc(S(=O)(=O)N2C[C@@H](O)COC[C@@H]3O[C@H](CC(=O)NCc4ccc(F)cc4)CC[C@H]32)c1`, with -4.57% (inactive).
With `O=C(NCC[C@H]1CC[C@H](NC(=O)C2CC2)[C@@H](CO)O1)c1cc(Cl)cc(Cl)c1`, the reporter increase is 1.12% (inactive).
The value for `C[C@H](CO)N1C[C@H](C)[C@@H](CN(C)Cc2cccc3c2OCCCO3)OCc2cn(nn2)CCCC1=O` was -0.925% (inactive); that for `COCC(=O)N(C)C[C@H]1Oc2ncc(-c3cccc(OC)c3)cc2C(=O)N([C@H](C)CO)C[C@H]1C` was -0.645% (inactive); that for `CCCC(=O)Nc1ccc2c(c1)C(=O)N(C)C[C@H](OC)[C@H](C)CN(CCc1ccccc1)[C@H](C)CO2` was -0.112% (inactive).
Then `COc1ccc(/C=C2\CCc3ccccc3C2=O)c(OC)c1OC`, with 35.7% (active); and `C[C@H](CO)N1C[C@H](C)[C@H](CN(C)S(C)(=O)=O)Oc2c(NC(=O)Nc3cccc4ccccc34)cccc2C1=O`, with -0.771% (inactive).
The value for `S=C(Nc1ccccc1)Nc1ccc2ccccc2c1` was 78.2% (active); that for `N=c1c2c(-c3ccccc3)c(-c3ccccc3)n(Cc3ccccc3)c2ncn1CCCO` was -11.6% (inactive).
On to `CCc1cccc(C)c1NC(=O)COC(=O)CC1CCCC1`, for which the reporter increase was 2.51% (inactive).
The value for `CCOC(=O)c1c(C)[nH]c(C(=O)OCC(=O)N2CCCC2=O)c1C` was 47% (active); that for `CO[C@@H]1CN(C)C(=O)c2ccc(NS(=O)(=O)c3ccc(C)cc3)cc2OC[C@@H](C)N(Cc2nccs2)C[C@H]1C` was -3.84% (inactive).
Then `CNC(=O)C[C@H]1CC[C@@H]2[C@@H](COc3ccc(NC(=O)c4ccc(F)c(F)c4)cc3C(=O)N2C)O1`, with 0.615% (inactive).
`NS(=O)(=O)c1ccc(CCNC(=O)c2ccc(Cl)cc2[N+](=O)[O-])cc1`: the reporter increase was 0.338% (inactive).
Then `O=C(/C=C/c1ccco1)NC(=S)Nc1ccccc1Br`, with 12.7% (inactive).
Then `COCC1CCN(C(=O)CCc2nnc(C3(c4ccc(Cl)cc4)CCC3)o2)C1` (centres undefined), with 52% (active).
Then `CC(=O)Nc1ccc(S(=O)(=O)Nc2ccc(N3CCOCC3)c(F)c2)cc1`, with 0.869% (inactive); and `CC(C)NC(=O)N(C)C[C@@H]1Oc2cc(C#C[C@H](C)O)ccc2S(=O)(=O)N([C@@H](C)CO)C[C@H]1C`, with 0.093% (inactive); and `COCOc1cc(O)c(C(=O)/C=C/c2ccc(OCOC)c(OCOC)c2)c(OCOC)c1`, with 15.9% (inactive).
Regarding `O=C(CCSc1ccccc1)N1CCN(c2ccccc2F)CC1`, the reporter increase is 65.1% (active).
The value for `COc1ccc(NC(=O)N2C[C@H](O)COC[C@@H]3O[C@@H](CC(=O)NCc4ccccc4OC)CC[C@H]32)cc1` was 2.12% (inactive); that for `COc1ccc(CN(C)C[C@@H]2OCCCC[C@H](C)Oc3ccc(NS(C)(=O)=O)cc3C(=O)N([C@@H](C)CO)C[C@H]2C)cc1` was -1.93% (inactive).
For `O=C(C[C@@H]1CC[C@H]2[C@@H](COC[C@@H](O)CN2CC2CC2)O1)NCc1ccc(Cl)cc1`, the reporter increase is -7.82% (inactive).
For the molecule `Cc1ccc(S(=O)(=O)N[C@@H]2CC[C@H](CCNC(=O)C3CCOCC3)O[C@@H]2CO)cc1`, the reporter increase is 3.97% (inactive).
The value for `CSc1ccccc1OCc1cc(C(=O)N(C)CCc2c(C)n[nH]c2C)no1` was -2.74% (inactive); that for `COc1ccccc1NC(=O)CSc1nc2sc3c(c2c(=O)n1-c1ccccc1)CCN(C)C3` was 50.8% (active); that for `C=CCn1c(SCc2ccccc2)nc2c1c(=O)[nH]c(=O)n2C` was 8.86% (inactive).

The record behind these values is PubChem BioAssay AID602393 (Broad Institute, 2012).
